The source of these data is the supplement of paper PMC6555819.

Holding throughout (assay): PBM binding z-score (relative to random genomic background probes); higher = stronger binding; sequences stand for … in GC…GCGATTGACAGCGTAGAATGAAGG
For assay [1], the system named is FXR:RXRa (NR concentration 270 nM, RXRa partner concentration 90 nM). The gist of the method:
(§1)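 Binding buffer was PBS pH 7.4 with 2% milk, 0.02% Triton X-100, 1 mM DTT, 0.2 mg/mL BSA and 0.4 mg/ml salmon testes DNA. In it, ligand-free nuclear receptor dimers were incubated 1 h on custom Agilent 4×180K protein-binding microarrays carrying double-stranded probes. Antibodies against each partner (one per run) detected binding, and z-scores were calculated against random background probes after regression normalization of scanned fluorescence.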

Assay [2] has as its system LXRa:RXRa (NR concentration 270 nM, RXRa partner concentration 90 nM). The essentials: as §1
For assay [3], the system named is LXRa homodimer (NR concentration 270 nM). The essentials: as §1
For assay [4], the system named is LXRb:RXRa (NR concentration 270 nM, RXRa partner concentration 90 nM). The gist of the method:
as §1

Assay [5] deals with LXRb homodimer (NR concentration 270 nM). The gist of the method:
as §1

Assay [6] has as its system PPARa:RXRa (NR concentration 270 nM, RXRa partner concentration 90 nM). The essentials: as §1
Assay [7] relates to PPARg:RXRa (NR concentration 180 nM, RXRa partner concentration 90 nM). The essentials:
as §1

The test system of assay [8] is PPARg:RXRa 270nM:90nM, anti-RXR (NR concentration 270 nM, RXRa partner concentration 90 nM). The gist of the method:
as §1

Assay [9] has as its system PPARg:RXRa 30nM:10nM, anti-RXR (NR concentration 30 nM, RXRa partner concentration 10 nM). The essentials:
as §1

The subject of assay [10] is PPARg:RXRa 90nM:30nM, anti-RXR (NR concentration 90 nM, RXRa partner concentration 30 nM). The gist of the method:
as §1

Assay [11] concerns PPARg:RXRa DBDmut IVT, anti-RXR (DBD mutation: RXRa K156A/R161A, NR concentration 270 nM, RXRa partner concentration 90 nM). The essentials:
as §1

The test system of assay [12] is PPARg:RXRa IVT, anti-PPARg (NR concentration 270 nM, RXRa partner concentration 90 nM). The gist of the method:
as §1

Assay [13] has as its system PPARg DBDmut:RXRa IVT, anti-PPARg (DBD mutation: PPARg1 K132A/R137A, NR concentration 270 nM, RXRa partner concentration 90 nM). The gist of the method: as §1
The subject of assay [14] is PPARg DBDmut IVT, anti-PPARg (DBD mutation: PPARg1 K132A/R137A, NR concentration 270 nM). The gist of the method:
as §1

The test system of assay [15] is PPARg homodimer (NR concentration 180 nM). The gist of the method:
as §1

The subject of assay [16] is PXR:RXRa (NR concentration 270 nM, RXRa partner concentration 90 nM). The gist of the method: as §1
In assay [17] the test system is PXR homodimer (NR concentration 270 nM). The essentials:
as §1

The test system of assay [18] is RARa:RXR (NR concentration 270 nM, RXRa partner concentration 90 nM). The essentials:
as §1

Assay [19] relates to RARa homodimer (NR concentration 270 nM). The essentials: as §1
Assay [20] deals with RARb:RXRa (NR concentration 270 nM, RXRa partner concentration 90 nM). The gist of the method: as §1

For TCTCGGAGGACACGAAGGTAAGAGCTTTCCAGAG, the PBM binding z-score in assay [1] was 0.0947; in [2], -0.361; in [3], -0.534; in assay [4], -0.695; in assay [5], -1.37; in assay [6], -0.0207. Also, the PBM binding z-score was -0.0725 in assay [7]; 0.91 in assay [8]; 2.21 in assay [9]; 1.39 in [10]; 1.18 in assay [11]; -0.283 in [12]. Further, the PBM binding z-score in assay [13] is -1.16; in [14] it was -1.1; in assay [15], -1.58; in assay [16] it was -0.316; in assay [17], -1.01; in assay [18], -0.153. In addition, the figures for the PBM binding z-score in assay [19] and in assay [20] were -0.725 and 1.25, respectively.
In the case of TCTGCTAGGTCAACGATGGTCAGCTAGTCTGCTA, the PBM binding z-score is 3.29 in assay [1]; 2.53 in assay [2]; -0.369 in assay [3]; 1.39 in [4]; -0.445 in [5]; 3.44 in assay [6]. For the same sequence, the PBM binding z-score was determined as 2.46 in [7]; 2.9 in assay [8]; 1.75 in assay [9]; 2.53 in assay [10]; 3.64 in assay [11]; 4.26 in assay [12]. Also, the PBM binding z-score in [13] was -0.411; in [14] it was -0.961; in assay [15], 0.415; in [16] it was 1.42; in assay [17], -1.07; in [18], 2.26. Also, the PBM binding z-score in [19] was -1.08; in assay [20], 4.06.
Consider ATCGAAAGGGCGAAGGTGAGTATACCCACCCGAA, for which the PBM binding z-score in assay [1] is 0.199; in [2] it was 0.432; in assay [3], -0.538; in assay [4], 0.0351; in assay [5], -0.165; in assay [6], 1.72. Moreover, the PBM binding z-score in [7] was 1.93; in assay [8] it was 2.33; in assay [9], 0.766; in assay [10] it was 1.93; in [11], -0.906; in assay [12] it was 0.809. Also, the PBM binding z-score was 0.146 in [13]; -0.234 in assay [14]; 1.04 in assay [15]; 0.359 in assay [16]; -0.166 in assay [17]; 1.03 in [18]. Besides, the PBM binding z-score is -0.384 in assay [19] and 1.94 in assay [20].
CTCGAAAGGTCGGTTGAGGTAAGTATACGGATAA: the PBM binding z-score was 1.93 in assay [1]; 1.41 in assay [2]; -0.197 in assay [3]; 1.28 in assay [4]; -0.165 in assay [5]; 2.34 in assay [6]. In addition, the PBM binding z-score in assay [7] was 0.4; in assay [8], 0.787; in assay [9], 0.0171; in [10], 0.608; in assay [11], -0.106; in assay [12] it was 0.306. In addition, the PBM binding z-score was -0.141 in assay [13]; 0.138 in [14]; 0.476 in assay [15]; 2.45 in assay [16]; 0.12 in [17]; 1.54 in assay [18]. Moreover, the PBM binding z-score was -0.0404 in assay [19] and 2.64 in assay [20].
Regarding GCTAGTTGGTCAGTAAAGGGTCACACACCGGTCG, the PBM binding z-score in assay [1] was determined as 2.1; in assay [2] it was 2.52; in [3], 1.36; in assay [4], 2.63; in assay [5] it was 0.0328; in assay [6], 3.36. The PBM binding z-score in assay [7] is 1.72; in assay [8], 2.79; in assay [9], 0.505; in assay [10] it was 1.89; in [11], 0.794; in assay [12], 2.2. Also, the PBM binding z-score was -0.362 in assay [13]; -0.645 in [14]; 2.52 in [15]; 3.32 in assay [16]; 0.202 in assay [17]; 4.15 in [18]. Moreover, the PBM binding z-score in assay [19] was determined as 0.553; in assay [20] it was 3.43.
As to CCTTACGGGTCACTCCAGGGTATAGCATCGGAGT, the PBM binding z-score was 4.69 in assay [1]; 6.8 in assay [2]; 0.368 in [3]; 3.85 in [4]; -0.114 in [5]; 4.27 in assay [6]. The PBM binding z-score was 3.23 in assay [7]; 3.68 in assay [8]; 1.19 in assay [9]; 2.52 in assay [10]; 2.07 in [11]; 3.17 in assay [12]. In addition, the PBM binding z-score is -0.61 in assay [13]; -0.915 in assay [14]; 2.12 in assay [15]; 3.89 in [16]; 0.022 in assay [17]; 3.65 in [18]. Besides, the PBM binding z-score is -0.123 in assay [19] and 3.54 in assay [20].
In the case of CTAACGAGGGCATGAGTTGATAGCAAATGCCGAT, the PBM binding z-score in assay [1] was 0.543; in [2] it was 0.409; in [3], -0.604; in assay [4], 0.119; in assay [5] it was -0.182; in assay [6] it was 1.54. Besides, the PBM binding z-score worked out at 1.71 in assay [7]; 2.02 in [8]; 0.704 in [9]; 1.51 in assay [10]; 3.84 in assay [11]; 2.56 in [12]. In addition, the PBM binding z-score in assay [13] is 0.128; in [14], 0.129; in assay [15] it was 0.262; in [16] it was 0.639; in assay [17], 0.123; in assay [18] it was 0.588. The PBM binding z-score in [19] is 0.359; in assay [20] it was 2.01.
